A short description of assay [1]: small molecules captured by biotinylated probe aFSTL3 – biochemical, small-molecule microarray, fluorescence 635/667, stem cell growth factor project, primary screen (AID 1064).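 Further: measures binding of the biotinylated anti-FSTL3 antibody to printed compounds.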 The settings on record: higher = more signal.
Assay [2] can be described thus: binders from COS7 lysate, DM2A8 probe, primary screen, torsin A project, cell lysate, small-molecule microarray, fluorescence 635/667 (AID 1065). The settings on record: higher = more signal, COS7 lysate expressing mutant human TOR1A.
The nature of assay [3]: small molecules captured by biotinylated probe aFGF2 – biochemical, small-molecule microarray, fluorescence 635/667, stem cell growth factor project, primary screen (AID 1067).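 Further: measures binding of biotinylated aFGF2 protein to printed compounds on slides; z-score merges feature fluorescence and signal-to-noise across triplicate slides.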 The settings on record: higher = more signal.
Assay [4] in a line: small molecules captured by biotinylated probe aFGF10 – biochemical, small-molecule microarray, fluorescence 635/667, stem cell growth factor project, primary screen (AID 1071).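 Further: score merges 667 nm spot intensity and signal to noise from triplicate slides.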 The settings on record: higher = more signal.
Assay [5] addresses Neurogenic locus notch homolog protein 2 (Homo sapiens) (UniProt Q04721). The assay can be described thus: small molecules binding Notch2 protein – biochemical, small-molecule microarray, 635 nm fluorescence, stem cell growth factors, primary screen (AID 1073). The settings on record: higher = more signal.
In assay [6] the target is Pro-neuregulin-1, membrane-bound isoform (Homo sapiens) (UniProt Q02297). As to the kind of experiment: small molecules binding neuregulin-1 protein – biochemical, small-molecule microarray, fluorescence 635/667, psychiatric disease protein project, primary screen (AID 1075).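 Further: score combines 667 nm spot fluorescence with signal to noise.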 The settings on record: NRG1 binding, 635 nm fluorescence, higher = more signal.
Pro-neuregulin-1, membrane-bound isoform (Homo sapiens), sequence (Q02297 whole entry, looked up, the tested form may be a part, canonical isoform): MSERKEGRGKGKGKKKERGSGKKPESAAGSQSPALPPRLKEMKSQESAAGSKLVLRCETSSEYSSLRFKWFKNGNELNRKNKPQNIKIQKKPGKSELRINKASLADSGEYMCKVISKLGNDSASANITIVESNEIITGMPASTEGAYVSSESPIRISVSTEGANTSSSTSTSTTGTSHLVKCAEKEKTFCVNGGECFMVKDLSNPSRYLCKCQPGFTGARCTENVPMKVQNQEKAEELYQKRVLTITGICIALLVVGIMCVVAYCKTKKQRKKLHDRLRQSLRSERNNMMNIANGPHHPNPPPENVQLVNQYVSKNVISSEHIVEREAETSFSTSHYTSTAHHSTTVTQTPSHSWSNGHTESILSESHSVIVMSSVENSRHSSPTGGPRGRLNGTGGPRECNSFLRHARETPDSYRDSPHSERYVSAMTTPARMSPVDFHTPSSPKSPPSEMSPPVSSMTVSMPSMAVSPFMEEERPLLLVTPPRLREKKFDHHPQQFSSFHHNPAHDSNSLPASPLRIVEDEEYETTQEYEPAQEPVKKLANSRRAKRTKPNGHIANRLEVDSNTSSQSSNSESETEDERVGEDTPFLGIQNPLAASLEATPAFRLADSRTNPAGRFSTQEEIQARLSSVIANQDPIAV
Assay [7] relates to Neuregulin-1 EGF-like domain. The assay can be described thus: small molecules binding NRG1 EGF domain – biochemical, small-molecule microarray, 635 nm fluorescence, primary screen (AID 1081).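 Further: binding of the protein to compounds printed on small-molecule microarray slides.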 The settings on record: higher = more signal.
A short description of assay [8]: FRG1 expression reporter modulators in myotubes – cell-based, C2C12 myotubes, firefly/Renilla luciferase, luminescence, FRG1 inhibition for FSHD, primary screen (AID 1084). The settings on record: FRG1 promoter luciferase, higher = more signal, called active from +8 up or from −8 down.
Assay [9] can be described thus: small molecules captured by biotinylated probe aFST – biochemical, small-molecule microarray, fluorescence 635/667, stem cell growth factor project, primary screen (AID 1086).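 Further: score merges 667 nm fluorescence with signal-to-noise of each printed compound spot.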 The settings on record: higher = more signal.
Assay [10] can be described thus: binders of probe aHhip on microarray, primary screen, stem cell growth factor project, biochemical, small-molecule microarray, fluorescence 635/667 (AID 1087).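 Further: score merges spot fluorescence at 667nm with spot signal to noise ratio.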 The settings on record: higher = more signal.
The test system of assay [11] is PRMT1 (protein arginine N-methyltransferase 1). As to the kind of experiment: small molecules binding arginine methyltransferase PRMT1 – biochemical, small-molecule microarray, 635 nm fluorescence, primary screen (AID 1088).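 Further: binding of Prmt1 protein to compounds spotted on small-molecule microarray slides.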 The settings on record: higher = more signal.
The nature of assay [12]: growth effects on S. cerevisiae YJM789 – YJM789 clinical isolate, OD600, 24 h, basal, primary screen (AID 1089).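 Further: growth of clinical yeast isolate S. cerevisiae YJM 789 seeded 1000 cells per well; test concentration not given here.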 The settings on record: higher = more signal, called active from +8 up or from −8 down.
Assay [13] can be described thus: S. pombe growth modifiers, basal conditions – strain 972, OD600, 24 h, no modulator, primary screen (AID 1090).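 Further: basal condition with compound alone and no growth modifier present; test concentration not given here.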 The settings on record: S. pombe 972 growth, higher = more signal, called active from +8 up or from −8 down.
Assay [14] is described as follows: budding yeast growth modifiers under rapamycin – strain BY4716, OD600, 96 h, primary screen (AID 1091). Further: test concentration not given here. The settings on record: S. cerevisiae BY4716 + rapamycin, higher = more signal, called active from +8 up or from −8 down.
The target in assay [15] is Torsin-1A-interacting protein 2 (Homo sapiens) (UniProt Q8NFQ8). The assay can be described thus: small molecules binding lysate-expressed LULL1 – cell lysate, human LULL1 lysate, 635/667 nm fluorescence, primary screen (AID 1092).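 Further: probe is lysate of COS7 cells overexpressing human LULL1; score merges per-feature 667 nm fluorescence with signal-to-noise.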 The settings on record: small-molecule microarray, hLULL1 lysate binding, 635 nm fluorescence; higher = more signal.
Torsin-1A-interacting protein 2 (Homo sapiens), sequence (Q8NFQ8 whole entry, looked up): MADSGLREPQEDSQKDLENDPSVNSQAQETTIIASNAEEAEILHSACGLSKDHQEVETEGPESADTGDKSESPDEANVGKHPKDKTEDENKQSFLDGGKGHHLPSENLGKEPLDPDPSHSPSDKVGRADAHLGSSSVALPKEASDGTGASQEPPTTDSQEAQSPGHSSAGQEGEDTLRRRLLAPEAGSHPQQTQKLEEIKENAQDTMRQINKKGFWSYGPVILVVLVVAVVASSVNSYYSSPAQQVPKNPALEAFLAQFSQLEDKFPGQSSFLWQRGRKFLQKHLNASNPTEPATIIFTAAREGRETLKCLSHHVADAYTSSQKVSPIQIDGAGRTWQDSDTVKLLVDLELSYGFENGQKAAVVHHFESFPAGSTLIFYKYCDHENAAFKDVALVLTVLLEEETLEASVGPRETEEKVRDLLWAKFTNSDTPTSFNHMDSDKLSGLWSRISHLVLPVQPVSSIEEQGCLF
Assay [16] in a line: optical density change of DRC41 E. coli – strain DRC41, OD650, 24 h, E. coli filamentation project, primary screen (AID 1093).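 Further: MC1000 strain lacking acrAB efflux and sulA so SOS filamentation is blocked; test concentration not given here.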 The settings on record: E. coli DRC41 growth, higher = more signal, called active from +8 up or from −8 down.
The nature of assay [17]: probe aLefty2 binding to arrayed compounds – biochemical, biotinylated probe, 635/667 nm fluorescence, primary screen (AID 1094).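 Further: score merges spot fluorescence near 667 nm with spot signal-to-noise ratio.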 The settings on record: small-molecule microarray, higher = more signal.
Assay [18] deals with Noggin (protein binding on small-molecule microarray). As to the kind of experiment: small molecules binding Noggin protein – biochemical, 635/667 nm fluorescence, primary screen (AID 1095).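 Further: score merges 667 nm feature fluorescence with signal to noise over triplicate slides.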 The settings on record: 635 nm fluorescence, higher = more signal.
The target in assay [19] is Neurogenic locus notch homolog protein 3 (Homo sapiens) (UniProt Q9UM47). The assay can be described thus: small molecules binding NOTCH3 protein – biochemical, 635/667 nm fluorescence, primary screen (AID 1096). The settings on record: small-molecule microarray, 635 nm fluorescence, higher = more signal.
Assay [20] can be described thus: probe aEGFR binding to arrayed compounds – biochemical, biotinylated probe, 635/667 nm fluorescence, primary screen (AID 1097).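 Further: probe is a biotinylated anti-EGFR antibody binding compounds printed on slides; score combines fluorescence near 667 nm and signal to noise of each spot.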 The settings on record: small-molecule microarray, higher = more signal.

Molecules are shown by their SMILES. Activity calls are given as the source filed them.

Neurogenic locus notch homolog protein 2 (Homo sapiens), sequence (Q04721 whole entry, looked up, canonical isoform): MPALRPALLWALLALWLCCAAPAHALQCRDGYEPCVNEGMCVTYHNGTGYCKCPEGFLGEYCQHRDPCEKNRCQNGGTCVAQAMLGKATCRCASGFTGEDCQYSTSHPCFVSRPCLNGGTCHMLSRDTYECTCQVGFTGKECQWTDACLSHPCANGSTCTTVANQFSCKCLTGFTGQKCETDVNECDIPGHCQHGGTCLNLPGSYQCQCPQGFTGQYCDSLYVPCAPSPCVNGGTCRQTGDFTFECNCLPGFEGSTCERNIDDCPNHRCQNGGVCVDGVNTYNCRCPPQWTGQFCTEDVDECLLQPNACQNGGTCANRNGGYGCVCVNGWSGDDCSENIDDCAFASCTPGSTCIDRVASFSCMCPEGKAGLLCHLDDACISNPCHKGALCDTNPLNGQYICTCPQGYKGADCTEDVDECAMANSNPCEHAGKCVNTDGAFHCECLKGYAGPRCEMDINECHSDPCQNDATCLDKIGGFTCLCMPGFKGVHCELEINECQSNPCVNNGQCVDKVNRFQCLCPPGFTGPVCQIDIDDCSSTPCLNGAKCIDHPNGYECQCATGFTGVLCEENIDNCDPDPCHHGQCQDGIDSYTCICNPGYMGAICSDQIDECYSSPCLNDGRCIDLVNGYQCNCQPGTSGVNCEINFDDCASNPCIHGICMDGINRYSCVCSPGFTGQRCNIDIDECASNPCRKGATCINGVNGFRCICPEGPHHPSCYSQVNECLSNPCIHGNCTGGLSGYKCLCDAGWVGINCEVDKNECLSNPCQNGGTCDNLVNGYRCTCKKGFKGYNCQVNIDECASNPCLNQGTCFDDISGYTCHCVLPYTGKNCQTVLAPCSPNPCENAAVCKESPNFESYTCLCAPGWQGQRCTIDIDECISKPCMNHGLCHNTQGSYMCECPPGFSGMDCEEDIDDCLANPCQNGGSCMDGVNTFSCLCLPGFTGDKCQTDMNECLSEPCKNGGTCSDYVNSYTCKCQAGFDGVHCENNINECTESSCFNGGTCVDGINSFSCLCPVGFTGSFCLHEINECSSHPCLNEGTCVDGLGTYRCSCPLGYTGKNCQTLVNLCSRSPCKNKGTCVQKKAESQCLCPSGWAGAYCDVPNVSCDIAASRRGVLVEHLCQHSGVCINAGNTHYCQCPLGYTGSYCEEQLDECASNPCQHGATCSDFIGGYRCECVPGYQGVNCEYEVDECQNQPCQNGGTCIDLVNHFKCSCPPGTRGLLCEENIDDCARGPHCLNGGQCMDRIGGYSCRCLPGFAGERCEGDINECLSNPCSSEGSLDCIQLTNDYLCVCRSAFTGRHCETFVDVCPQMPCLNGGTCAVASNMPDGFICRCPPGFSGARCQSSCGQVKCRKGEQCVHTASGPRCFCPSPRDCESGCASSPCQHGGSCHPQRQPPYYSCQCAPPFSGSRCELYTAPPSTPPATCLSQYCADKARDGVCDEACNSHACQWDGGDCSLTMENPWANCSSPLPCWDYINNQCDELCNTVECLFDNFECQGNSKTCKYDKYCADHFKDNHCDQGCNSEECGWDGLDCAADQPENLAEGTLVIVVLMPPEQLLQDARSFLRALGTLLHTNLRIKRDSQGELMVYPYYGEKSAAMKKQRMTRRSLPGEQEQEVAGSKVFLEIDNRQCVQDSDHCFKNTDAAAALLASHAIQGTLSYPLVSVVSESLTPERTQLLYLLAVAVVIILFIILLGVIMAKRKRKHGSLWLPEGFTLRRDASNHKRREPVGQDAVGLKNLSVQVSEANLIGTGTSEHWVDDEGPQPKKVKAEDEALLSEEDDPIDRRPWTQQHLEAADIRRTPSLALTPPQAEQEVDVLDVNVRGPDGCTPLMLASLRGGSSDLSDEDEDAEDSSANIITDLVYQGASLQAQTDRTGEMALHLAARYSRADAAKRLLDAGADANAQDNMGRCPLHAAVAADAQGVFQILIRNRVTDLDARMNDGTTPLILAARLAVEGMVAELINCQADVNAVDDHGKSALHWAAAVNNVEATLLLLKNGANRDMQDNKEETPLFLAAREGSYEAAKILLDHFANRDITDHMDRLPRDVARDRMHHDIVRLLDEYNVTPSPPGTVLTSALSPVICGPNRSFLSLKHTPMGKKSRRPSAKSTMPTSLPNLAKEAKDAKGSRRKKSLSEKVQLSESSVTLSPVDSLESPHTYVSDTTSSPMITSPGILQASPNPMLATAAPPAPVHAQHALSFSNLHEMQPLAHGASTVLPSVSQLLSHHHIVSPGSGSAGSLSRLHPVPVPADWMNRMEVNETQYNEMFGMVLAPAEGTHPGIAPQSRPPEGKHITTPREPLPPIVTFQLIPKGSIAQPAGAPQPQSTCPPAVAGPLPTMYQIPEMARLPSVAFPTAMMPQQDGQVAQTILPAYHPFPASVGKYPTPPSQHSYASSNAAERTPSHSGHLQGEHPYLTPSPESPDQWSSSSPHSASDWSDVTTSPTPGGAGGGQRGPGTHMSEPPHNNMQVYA

Regarding `NC(N)=NCCCn1cc(CNC(=O)[C@@H](N)Cc2ccccc2)nn1`, the composite z-score is 0.236 in [1]; 0.236 in [2]; 0.0263 in assay [3]; -0.0436 in [4]; -0.0857 in assay [5]; 1.28 in [6]. Further, the composite z-score amounted to 1.49 in assay [7]; 0.044 in assay [9]; 0.0053 in assay [10]; 0.605 in assay [11]; 1.14 in assay [15]; 0.0616 in [17]. Further, the composite z-score in assay [18] turned out to be 0.743; in [19], 0.179; in assay [20], 0.0221. Moreover, the z-score in [8] was 1.28 (inactive); in assay [12], 0.567 (inactive); in assay [13] it was -0.627 (inactive); in [14] it was -0.933 (inactive); in assay [16], -1.08 (inactive).
For the compound `COCCCNC(=O)[C@]1(CCS(=O)(=O)c2ccccc2)N=C(c2ccc(OCCCO)cc2)O[C@@H]1c1ccccc1N=[N+]=[N-]`, the composite z-score in assay [1] is 1.42; in [2], 0.769; in [3], 0.263; in assay [4] it was 1.11; in assay [5] it was 0.984; in assay [6], 0.977. In addition, the composite z-score is 1.01 in [7]; 1.98 in [9]; -0.202 in [10]; 1.38 in assay [11]; 2.93 in assay [15]; 0.106 in [17]. Moreover, the results for the composite z-score in assay [18], in [19] and in assay [20] were -0.122, 0.349 and 0.287, respectively. For the same compound, the z-score in assay [8] was 4.31 (inactive); in [12], 0.371 (inactive); in assay [13], 0.61 (inactive); in assay [14], 3.42 (inactive); in [16] it was 0.464 (inactive).
Take `O=C(NCCCCCNC(=O)/C(Cc1ccccc1)=N/O)OCc1ccccc1`: the composite z-score is -0.51 in assay [1]; 0.148 in assay [2]; -0.25 in [3]; 0.293 in [4]; 0.421 in [5]; -0.181 in assay [6]. Also, the composite z-score was -0.422 in [7]; 0.152 in assay [9]; -0.409 in assay [10]; -0.276 in assay [11]; -0.625 in [15]; -0.17 in assay [17]. The composite z-score in [18] is 0.164; in [19], 0.253; in [20] it was -0.127. The z-score in assay [8] was -0.213 (inactive); in assay [12] it was -1.72 (inactive); in [13], -1.43 (inactive); in assay [14], -1.89 (inactive); in assay [16], 2.16 (inactive).
For `O=C1O[C@@H](c2ccccc2)[C@@H](c2ccccc2)N2[C@@H](c3ccccc3OCCO)[C@]3(C(=O)Nc4ccc(C#CCCO)cc43)[C@@H](C(=O)N3CCCCCCC3)[C@H]12`, the composite z-score in assay [1] turned out to be 4.01; in assay [2], 2.76; in assay [3] it was 1.1; in assay [4], 1.47; in assay [5], 1.83; in assay [6] it was 2.86. The composite z-score in assay [7] is 1.35; in assay [9] it was 3.89; in assay [10], 2.64; in assay [11], 1.53; in [15], 5.16; in [17], 1.99. In addition, the composite z-score in assay [18] was 2.28; in assay [19], 1.01; in assay [20], 1.49. Besides, the z-score is -3.55 (inactive) in [8]; 0.295 (inactive) in [12]; -4.61 (inactive) in assay [13]; 1.33 (inactive) in [14]; -0.798 (inactive) in assay [16].
On to `COC(=O)c1cn(C[C@@H](Cc2ccccc2)NC(=O)N[C@H](CO)CCc2oc(C(C)=O)c(C(=O)OC)c2C(=O)OC)nn1`, for which the composite z-score in assay [1] was -0.695; in assay [2], 0.603; in assay [3], -0.0602; in [4] it was 0.757; in assay [5], 0.5; in [6], 0.165. The composite z-score in [7] was 1.21; in [9] it was 0.232; in assay [10] it was 0.0274; in assay [11], 0.999; in assay [15], 0.985; in assay [17] it was -0.147. Also, the composite z-score was 0.921 in [18], 1.06 in [19] and 0.084 in [20]. For the same compound, the z-score is -0.776 (inactive) in assay [8]; 0.0017 (inactive) in assay [12]; -0.814 (inactive) in assay [13]; -0.338 (inactive) in assay [14]; 1.01 (inactive) in assay [16].

These data come from PubChem BioAssay.
